In ChEMBL document CHEMBL2218924, “A broad activity screen in support of a chemogenomic map for kinase signalling research and drug discovery” (Biochem J, 2013) one finds residual activity data, which are given here for one compound.

The target in assay [1] is T1, Ephrin type-A receptor 3 (Homo sapiens) (UniProt P29320).
T1 sequence (whole entry): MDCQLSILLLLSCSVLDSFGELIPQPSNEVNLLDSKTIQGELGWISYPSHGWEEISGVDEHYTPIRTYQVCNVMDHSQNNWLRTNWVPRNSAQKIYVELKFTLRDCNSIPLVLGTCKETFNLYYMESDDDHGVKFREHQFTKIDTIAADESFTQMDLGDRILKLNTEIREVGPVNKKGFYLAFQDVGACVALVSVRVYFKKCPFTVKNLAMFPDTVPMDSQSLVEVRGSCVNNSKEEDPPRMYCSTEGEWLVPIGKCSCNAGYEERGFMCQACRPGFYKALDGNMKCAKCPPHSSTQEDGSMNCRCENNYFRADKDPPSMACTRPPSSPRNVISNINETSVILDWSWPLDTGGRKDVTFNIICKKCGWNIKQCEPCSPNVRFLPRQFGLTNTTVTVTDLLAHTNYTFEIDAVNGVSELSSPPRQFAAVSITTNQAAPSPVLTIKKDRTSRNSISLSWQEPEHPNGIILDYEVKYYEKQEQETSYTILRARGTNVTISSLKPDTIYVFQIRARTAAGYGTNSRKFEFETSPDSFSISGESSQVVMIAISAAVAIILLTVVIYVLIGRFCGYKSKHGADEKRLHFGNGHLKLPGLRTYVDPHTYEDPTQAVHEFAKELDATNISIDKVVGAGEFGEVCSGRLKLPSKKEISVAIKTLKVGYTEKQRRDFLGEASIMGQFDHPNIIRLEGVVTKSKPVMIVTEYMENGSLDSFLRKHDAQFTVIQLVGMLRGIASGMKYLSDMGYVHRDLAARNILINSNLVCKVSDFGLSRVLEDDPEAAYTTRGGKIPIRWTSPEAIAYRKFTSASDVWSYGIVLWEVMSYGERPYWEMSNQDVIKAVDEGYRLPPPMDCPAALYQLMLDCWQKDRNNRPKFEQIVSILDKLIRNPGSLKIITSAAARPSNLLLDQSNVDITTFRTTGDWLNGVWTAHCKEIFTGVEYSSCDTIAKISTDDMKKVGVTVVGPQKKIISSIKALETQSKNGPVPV
The following applies: at 10 µM.

In assay [2] the target is Ephrin type-A receptor 5 (Homo sapiens) (UniProt P54756). The following applies: at 1 µM.
Assay [3] shares this target. The following applies: at 10 µM.
Assay [4] concerns the target Ephrin type-A receptor 7 (Homo sapiens) (UniProt Q15375). The following applies: at 1 µM.
Assay [5] has the same target. The following applies: at 10 µM.
For assay [6], the target named is T2, Ephrin type-A receptor 8 (Homo sapiens) (UniProt P29322).
T2 sequence (whole entry): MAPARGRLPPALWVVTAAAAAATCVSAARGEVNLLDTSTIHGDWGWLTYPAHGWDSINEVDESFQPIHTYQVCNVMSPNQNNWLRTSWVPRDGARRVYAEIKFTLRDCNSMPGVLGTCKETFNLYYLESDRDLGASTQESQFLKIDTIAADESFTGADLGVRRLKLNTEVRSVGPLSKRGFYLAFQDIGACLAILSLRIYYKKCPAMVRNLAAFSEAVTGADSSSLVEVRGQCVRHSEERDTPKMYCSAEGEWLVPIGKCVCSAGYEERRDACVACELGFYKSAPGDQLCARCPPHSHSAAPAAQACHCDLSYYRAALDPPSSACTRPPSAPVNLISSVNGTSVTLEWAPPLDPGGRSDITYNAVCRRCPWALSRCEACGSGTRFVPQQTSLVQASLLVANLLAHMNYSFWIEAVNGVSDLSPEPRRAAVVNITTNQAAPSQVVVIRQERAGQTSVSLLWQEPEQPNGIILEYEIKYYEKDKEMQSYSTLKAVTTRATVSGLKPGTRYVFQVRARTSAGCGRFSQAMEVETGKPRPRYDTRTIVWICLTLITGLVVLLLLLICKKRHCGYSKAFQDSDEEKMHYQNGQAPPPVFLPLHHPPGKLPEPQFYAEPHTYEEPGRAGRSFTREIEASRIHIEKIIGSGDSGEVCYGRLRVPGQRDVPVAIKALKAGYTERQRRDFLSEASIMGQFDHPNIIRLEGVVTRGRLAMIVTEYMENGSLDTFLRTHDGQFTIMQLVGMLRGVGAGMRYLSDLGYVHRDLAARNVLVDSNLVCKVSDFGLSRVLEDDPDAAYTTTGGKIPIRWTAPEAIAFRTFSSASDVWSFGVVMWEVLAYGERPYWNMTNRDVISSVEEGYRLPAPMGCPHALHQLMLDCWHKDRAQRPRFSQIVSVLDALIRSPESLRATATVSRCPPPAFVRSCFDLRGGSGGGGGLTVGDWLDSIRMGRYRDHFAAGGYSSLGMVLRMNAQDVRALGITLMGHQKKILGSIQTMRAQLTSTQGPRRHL
The following applies: at 1 µM.

Assay [7] has as its target T2, Ephrin type-A receptor 8 (Homo sapiens). The following applies: at 10 µM.
Assay [8] concerns the target T3, Ephrin type-B receptor 1 (Homo sapiens) (UniProt P54762).
T3 sequence (whole entry): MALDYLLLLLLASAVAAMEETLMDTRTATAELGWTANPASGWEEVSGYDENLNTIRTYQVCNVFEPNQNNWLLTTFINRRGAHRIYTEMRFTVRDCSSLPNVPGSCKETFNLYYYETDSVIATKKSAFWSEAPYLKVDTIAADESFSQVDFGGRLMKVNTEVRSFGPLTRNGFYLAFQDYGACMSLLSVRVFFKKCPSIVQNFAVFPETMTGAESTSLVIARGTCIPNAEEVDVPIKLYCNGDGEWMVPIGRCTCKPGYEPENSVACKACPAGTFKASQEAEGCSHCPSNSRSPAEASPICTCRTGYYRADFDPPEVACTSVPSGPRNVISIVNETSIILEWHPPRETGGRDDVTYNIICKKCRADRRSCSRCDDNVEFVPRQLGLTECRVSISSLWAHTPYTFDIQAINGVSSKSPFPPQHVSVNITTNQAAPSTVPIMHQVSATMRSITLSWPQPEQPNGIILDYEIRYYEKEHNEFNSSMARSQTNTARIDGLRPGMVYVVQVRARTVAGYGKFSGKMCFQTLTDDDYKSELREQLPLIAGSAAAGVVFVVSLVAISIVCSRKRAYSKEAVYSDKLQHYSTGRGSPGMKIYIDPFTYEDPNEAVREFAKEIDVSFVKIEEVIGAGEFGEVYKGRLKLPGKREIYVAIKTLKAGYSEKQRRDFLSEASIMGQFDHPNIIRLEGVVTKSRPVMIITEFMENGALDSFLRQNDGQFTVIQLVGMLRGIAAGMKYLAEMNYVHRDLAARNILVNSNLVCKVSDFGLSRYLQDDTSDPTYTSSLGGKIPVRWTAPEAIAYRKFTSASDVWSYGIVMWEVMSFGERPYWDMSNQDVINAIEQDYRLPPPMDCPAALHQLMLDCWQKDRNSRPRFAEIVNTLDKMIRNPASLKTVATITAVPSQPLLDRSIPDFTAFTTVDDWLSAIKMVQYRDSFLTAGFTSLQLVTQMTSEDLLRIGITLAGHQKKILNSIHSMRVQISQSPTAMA
The following applies: at 1 µM.

Assay [9] deals with T3, Ephrin type-B receptor 1 (Homo sapiens). The following applies: at 10 µM.
In assay [10] the target is T4, Ephrin type-B receptor 2 (Homo sapiens) (UniProt P29323).
T4 sequence (whole entry): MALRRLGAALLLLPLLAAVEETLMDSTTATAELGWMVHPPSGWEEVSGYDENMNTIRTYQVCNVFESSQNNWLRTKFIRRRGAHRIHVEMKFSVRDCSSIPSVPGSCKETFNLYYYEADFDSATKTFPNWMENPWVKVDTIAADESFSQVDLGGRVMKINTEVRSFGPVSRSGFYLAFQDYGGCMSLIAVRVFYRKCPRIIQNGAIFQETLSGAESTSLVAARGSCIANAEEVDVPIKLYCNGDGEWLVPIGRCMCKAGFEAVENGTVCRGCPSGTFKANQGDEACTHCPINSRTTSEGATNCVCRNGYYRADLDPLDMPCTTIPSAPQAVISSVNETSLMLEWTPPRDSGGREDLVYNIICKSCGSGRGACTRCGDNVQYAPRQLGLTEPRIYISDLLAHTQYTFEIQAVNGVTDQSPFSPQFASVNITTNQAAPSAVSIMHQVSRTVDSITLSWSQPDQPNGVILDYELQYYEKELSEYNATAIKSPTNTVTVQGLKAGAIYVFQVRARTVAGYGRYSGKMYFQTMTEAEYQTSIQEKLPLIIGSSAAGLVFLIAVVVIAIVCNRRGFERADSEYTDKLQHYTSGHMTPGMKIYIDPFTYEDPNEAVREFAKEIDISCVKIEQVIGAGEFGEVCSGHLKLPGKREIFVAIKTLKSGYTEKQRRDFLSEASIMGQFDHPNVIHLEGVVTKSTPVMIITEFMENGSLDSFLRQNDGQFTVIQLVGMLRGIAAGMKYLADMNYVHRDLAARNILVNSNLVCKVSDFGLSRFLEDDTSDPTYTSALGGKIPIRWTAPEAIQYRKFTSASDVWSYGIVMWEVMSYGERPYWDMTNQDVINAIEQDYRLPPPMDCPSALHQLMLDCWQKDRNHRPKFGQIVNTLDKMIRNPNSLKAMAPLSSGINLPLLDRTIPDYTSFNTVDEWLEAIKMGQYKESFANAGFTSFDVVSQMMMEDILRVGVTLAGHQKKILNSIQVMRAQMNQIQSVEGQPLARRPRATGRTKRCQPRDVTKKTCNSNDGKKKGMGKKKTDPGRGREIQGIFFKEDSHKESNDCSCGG
The following applies: at 1 µM.

The target of assay [11] is T4, Ephrin type-B receptor 2 (Homo sapiens). The following applies: at 10 µM.
Assay [12] addresses T5, Ephrin type-B receptor 3 (Homo sapiens) (UniProt P54753).
T5 sequence (whole entry): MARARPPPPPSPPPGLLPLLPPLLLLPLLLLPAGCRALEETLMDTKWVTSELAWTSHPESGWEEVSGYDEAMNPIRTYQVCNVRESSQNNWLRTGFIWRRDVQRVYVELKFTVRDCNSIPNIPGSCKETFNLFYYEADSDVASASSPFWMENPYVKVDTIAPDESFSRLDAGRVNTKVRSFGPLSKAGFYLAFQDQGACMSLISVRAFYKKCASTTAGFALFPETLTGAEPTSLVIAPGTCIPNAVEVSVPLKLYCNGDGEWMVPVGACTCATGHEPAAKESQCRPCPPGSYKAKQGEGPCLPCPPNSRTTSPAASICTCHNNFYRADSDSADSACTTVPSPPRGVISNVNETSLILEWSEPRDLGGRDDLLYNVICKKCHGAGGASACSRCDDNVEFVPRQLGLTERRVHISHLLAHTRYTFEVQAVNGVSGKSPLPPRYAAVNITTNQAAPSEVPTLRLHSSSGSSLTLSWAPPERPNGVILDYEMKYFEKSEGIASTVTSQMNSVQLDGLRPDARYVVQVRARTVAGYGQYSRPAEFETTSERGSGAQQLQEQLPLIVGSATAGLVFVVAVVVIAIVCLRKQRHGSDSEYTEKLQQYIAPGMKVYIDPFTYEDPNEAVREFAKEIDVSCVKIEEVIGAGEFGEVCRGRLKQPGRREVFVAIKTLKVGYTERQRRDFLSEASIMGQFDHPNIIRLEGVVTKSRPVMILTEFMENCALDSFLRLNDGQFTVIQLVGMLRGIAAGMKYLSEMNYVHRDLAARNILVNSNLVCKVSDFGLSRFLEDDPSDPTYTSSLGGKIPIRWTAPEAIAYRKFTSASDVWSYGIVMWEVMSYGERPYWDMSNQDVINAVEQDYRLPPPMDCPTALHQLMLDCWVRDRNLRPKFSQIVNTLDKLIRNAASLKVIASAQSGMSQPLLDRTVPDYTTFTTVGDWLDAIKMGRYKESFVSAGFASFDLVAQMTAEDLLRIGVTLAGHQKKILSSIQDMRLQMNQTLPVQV
The following applies: at 1 µM.

Assay [13] deals with T5, Ephrin type-B receptor 3 (Homo sapiens). The following applies: at 10 µM.
The target in assay [14] is T6, Ephrin type-B receptor 4 (Homo sapiens) (UniProt P54760).
T6 sequence (whole entry): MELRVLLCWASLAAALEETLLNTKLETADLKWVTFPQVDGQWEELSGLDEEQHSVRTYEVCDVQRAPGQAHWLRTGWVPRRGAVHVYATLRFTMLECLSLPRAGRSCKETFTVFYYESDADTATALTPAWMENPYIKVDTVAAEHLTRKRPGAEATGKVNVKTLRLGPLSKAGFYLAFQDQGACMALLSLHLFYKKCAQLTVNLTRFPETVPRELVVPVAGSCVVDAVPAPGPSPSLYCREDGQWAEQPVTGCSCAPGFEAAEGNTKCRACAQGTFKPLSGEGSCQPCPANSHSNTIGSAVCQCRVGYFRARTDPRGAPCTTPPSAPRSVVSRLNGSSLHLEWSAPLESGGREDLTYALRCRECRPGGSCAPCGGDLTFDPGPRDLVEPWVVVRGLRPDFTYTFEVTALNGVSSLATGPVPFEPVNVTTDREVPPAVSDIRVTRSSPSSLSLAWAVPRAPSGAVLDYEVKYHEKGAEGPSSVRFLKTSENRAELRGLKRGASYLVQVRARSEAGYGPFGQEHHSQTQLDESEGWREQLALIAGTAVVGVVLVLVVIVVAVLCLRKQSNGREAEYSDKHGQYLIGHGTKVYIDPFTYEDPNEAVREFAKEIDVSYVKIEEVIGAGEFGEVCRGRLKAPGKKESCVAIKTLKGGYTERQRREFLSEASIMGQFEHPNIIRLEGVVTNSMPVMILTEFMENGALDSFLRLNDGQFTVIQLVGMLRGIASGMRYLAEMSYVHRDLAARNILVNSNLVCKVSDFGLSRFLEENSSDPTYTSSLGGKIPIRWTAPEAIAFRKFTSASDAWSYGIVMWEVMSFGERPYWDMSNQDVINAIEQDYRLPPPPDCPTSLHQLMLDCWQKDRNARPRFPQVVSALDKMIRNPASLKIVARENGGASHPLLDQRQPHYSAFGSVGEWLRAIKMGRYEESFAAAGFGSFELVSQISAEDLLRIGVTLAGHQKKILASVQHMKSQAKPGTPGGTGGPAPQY
The following applies: at 1 µM.

Assay [15] deals with T6, Ephrin type-B receptor 4 (Homo sapiens). The following applies: at 10 µM.
Assay [16] deals with Receptor tyrosine-protein kinase erbB-4 (Homo sapiens) (UniProt Q15303). The following applies: at 1 µM.
The target is the same in assay [17]. The following applies: at 10 µM.
Assay [18] addresses Focal adhesion kinase 1 (Homo sapiens) (UniProt Q05397). The following applies: at 1 µM.

Sequence of Ephrin type-A receptor 5 (Homo sapiens) (P54756 whole entry): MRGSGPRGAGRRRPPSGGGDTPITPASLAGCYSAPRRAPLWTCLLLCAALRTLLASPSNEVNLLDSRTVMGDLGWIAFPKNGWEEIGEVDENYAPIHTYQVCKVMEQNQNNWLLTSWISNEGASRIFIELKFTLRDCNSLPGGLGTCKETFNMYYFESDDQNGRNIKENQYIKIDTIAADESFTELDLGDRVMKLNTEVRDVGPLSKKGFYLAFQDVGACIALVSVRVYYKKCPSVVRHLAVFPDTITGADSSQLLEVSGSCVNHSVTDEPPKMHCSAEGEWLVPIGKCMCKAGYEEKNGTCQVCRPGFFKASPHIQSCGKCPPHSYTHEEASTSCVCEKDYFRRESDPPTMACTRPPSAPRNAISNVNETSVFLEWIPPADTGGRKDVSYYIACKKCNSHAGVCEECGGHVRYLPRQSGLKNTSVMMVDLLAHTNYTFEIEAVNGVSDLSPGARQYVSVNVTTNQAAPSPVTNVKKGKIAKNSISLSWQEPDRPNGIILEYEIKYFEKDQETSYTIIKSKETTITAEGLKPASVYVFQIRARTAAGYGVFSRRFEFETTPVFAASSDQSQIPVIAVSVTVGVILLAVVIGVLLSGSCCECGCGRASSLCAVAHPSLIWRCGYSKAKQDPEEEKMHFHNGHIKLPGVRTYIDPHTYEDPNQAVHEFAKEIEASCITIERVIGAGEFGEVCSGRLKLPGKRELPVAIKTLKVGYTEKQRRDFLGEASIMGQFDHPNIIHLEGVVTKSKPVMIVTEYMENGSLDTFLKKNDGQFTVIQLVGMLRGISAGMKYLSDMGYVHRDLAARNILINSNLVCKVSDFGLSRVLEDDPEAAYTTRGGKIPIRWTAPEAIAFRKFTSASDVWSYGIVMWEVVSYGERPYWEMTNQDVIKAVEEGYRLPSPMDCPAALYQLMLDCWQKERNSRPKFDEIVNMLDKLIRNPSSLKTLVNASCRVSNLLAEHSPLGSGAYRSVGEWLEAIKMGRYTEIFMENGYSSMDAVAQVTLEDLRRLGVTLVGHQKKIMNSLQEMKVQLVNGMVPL
Sequence of Ephrin type-A receptor 7 (Homo sapiens) (Q15375 28-998 limits assumed): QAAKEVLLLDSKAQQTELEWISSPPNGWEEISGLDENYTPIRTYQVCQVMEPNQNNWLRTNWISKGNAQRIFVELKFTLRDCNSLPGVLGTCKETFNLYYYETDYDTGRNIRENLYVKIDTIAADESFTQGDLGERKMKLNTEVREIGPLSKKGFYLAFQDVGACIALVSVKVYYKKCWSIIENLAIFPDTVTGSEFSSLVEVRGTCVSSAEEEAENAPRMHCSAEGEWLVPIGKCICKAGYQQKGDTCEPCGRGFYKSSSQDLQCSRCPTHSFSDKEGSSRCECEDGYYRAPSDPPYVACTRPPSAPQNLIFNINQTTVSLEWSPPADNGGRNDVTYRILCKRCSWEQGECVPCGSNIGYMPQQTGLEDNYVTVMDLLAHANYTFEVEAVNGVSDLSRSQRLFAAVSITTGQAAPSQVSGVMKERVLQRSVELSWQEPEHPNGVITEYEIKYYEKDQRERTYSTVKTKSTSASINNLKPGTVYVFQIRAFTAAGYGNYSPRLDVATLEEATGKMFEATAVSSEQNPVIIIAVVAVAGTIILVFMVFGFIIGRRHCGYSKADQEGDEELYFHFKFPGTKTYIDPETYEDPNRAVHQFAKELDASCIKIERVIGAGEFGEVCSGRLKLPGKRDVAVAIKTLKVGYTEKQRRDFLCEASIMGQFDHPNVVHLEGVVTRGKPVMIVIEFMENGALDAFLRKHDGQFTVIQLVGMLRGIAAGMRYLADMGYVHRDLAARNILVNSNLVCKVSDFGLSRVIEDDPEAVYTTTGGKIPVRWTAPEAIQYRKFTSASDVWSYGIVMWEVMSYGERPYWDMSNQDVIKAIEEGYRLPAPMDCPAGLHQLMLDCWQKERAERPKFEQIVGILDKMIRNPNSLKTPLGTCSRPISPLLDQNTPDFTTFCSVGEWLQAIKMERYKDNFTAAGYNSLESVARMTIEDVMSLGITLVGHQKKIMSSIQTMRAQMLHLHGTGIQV
Sequence of Receptor tyrosine-protein kinase erbB-4 (Homo sapiens) (Q15303 whole entry): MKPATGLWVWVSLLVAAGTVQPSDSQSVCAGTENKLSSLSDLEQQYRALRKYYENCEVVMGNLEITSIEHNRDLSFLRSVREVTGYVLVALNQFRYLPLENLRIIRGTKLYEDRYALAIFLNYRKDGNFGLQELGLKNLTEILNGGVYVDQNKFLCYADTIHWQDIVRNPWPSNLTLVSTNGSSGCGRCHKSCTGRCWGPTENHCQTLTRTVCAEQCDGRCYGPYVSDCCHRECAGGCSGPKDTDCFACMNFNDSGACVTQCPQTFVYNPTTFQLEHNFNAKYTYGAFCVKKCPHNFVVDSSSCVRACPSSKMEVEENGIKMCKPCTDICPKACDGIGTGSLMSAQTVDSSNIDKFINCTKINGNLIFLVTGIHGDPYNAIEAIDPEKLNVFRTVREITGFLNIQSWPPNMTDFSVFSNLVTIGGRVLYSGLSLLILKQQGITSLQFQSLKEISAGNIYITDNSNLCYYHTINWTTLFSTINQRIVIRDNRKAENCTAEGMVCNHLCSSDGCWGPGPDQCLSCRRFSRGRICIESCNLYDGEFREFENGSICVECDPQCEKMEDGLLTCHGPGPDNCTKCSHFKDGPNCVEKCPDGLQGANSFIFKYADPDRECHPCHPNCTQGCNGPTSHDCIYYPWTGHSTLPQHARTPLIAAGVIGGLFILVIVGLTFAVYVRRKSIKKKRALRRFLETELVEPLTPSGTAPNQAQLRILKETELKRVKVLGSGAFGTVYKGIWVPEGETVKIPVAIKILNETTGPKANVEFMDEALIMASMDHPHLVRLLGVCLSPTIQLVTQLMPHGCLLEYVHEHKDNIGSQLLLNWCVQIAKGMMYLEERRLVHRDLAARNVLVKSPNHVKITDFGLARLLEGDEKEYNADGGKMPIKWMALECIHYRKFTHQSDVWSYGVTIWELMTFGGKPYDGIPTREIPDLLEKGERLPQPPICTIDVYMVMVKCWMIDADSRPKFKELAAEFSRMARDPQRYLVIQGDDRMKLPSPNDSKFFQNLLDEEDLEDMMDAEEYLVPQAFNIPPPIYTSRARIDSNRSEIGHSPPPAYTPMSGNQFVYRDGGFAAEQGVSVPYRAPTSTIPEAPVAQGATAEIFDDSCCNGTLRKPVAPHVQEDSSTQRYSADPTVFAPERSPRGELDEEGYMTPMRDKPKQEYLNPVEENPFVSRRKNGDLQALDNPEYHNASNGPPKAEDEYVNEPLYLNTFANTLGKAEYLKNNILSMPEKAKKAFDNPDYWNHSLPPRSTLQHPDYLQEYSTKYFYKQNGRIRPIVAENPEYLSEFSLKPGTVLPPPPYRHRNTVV
Sequence of Focal adhesion kinase 1 (Homo sapiens) (Q05397 2-1052 limits assumed): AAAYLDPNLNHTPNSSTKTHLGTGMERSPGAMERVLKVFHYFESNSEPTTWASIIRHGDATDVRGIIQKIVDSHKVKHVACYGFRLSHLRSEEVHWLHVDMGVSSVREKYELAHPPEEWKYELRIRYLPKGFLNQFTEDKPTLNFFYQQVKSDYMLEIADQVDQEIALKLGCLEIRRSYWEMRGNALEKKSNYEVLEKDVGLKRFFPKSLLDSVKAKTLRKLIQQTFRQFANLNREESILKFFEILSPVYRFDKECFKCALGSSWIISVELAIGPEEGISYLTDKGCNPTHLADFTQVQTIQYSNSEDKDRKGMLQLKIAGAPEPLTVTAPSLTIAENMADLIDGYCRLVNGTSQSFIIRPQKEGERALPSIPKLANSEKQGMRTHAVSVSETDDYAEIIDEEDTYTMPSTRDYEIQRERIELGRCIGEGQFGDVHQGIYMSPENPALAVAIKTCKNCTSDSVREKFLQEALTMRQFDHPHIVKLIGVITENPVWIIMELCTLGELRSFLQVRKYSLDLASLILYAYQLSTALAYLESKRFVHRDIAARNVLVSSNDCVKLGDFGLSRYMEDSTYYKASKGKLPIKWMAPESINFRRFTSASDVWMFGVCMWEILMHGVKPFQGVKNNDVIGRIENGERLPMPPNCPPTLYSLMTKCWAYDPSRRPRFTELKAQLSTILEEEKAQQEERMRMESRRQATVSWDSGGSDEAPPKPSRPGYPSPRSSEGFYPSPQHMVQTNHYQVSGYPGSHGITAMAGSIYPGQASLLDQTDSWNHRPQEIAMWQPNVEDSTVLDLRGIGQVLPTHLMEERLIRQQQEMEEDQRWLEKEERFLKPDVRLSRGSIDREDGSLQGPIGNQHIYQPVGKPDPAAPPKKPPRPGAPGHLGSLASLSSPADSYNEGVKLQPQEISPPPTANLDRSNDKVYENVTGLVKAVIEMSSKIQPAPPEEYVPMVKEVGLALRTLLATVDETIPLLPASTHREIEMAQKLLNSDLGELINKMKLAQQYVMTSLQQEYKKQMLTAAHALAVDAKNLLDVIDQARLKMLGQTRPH

For `O=C1Nc2ccccc2/C1=C1/Nc2ccccc2/C1=N\OCCC(O)CO` (stereo not drawn), the residual activity (in general, the signal under treatment as a percentage of the control signal) in assay [1] turned out to be 6%; in assay [2], 59%; in assay [3] it was 23%; in [4], 58%; in [5], 10%; in [6], 72%. The residual activity in assay [7] is 32%; in [8], 56%; in [9], 8%; in [10] it was 82%; in [11] it was 12%; in [12] it was 117% (inactive). In addition, the residual activity in assay [13] was 112%; in assay [14], 49%; in assay [15], 4%; in [16], 107%; in assay [17] it was 105%; in assay [18], 16%.
